The values that follow come from ChEMBL document CHEMBL3988442, “University of Dundee, Small-Polar-MMV Screening Library” (2021).

Common to all, as to design: scale not given: direction of the effect not stated beside the values
Assay [1] addresses Protein translocase subunit SecA (Escherichia coli (strain K12)) (UniProt P10408). The assay is described as follows: Assay to Identify E. coli SecA ATPase Inhibitors. It is filed as functional. As to conditions: 30 µM.
In assay [2] the target is T1, Ubiquitin-activating enzyme e1, putative (Leishmania donovani (strain BPK282A1)) (UniProt E9BSI1).
T1 sequence (whole entry): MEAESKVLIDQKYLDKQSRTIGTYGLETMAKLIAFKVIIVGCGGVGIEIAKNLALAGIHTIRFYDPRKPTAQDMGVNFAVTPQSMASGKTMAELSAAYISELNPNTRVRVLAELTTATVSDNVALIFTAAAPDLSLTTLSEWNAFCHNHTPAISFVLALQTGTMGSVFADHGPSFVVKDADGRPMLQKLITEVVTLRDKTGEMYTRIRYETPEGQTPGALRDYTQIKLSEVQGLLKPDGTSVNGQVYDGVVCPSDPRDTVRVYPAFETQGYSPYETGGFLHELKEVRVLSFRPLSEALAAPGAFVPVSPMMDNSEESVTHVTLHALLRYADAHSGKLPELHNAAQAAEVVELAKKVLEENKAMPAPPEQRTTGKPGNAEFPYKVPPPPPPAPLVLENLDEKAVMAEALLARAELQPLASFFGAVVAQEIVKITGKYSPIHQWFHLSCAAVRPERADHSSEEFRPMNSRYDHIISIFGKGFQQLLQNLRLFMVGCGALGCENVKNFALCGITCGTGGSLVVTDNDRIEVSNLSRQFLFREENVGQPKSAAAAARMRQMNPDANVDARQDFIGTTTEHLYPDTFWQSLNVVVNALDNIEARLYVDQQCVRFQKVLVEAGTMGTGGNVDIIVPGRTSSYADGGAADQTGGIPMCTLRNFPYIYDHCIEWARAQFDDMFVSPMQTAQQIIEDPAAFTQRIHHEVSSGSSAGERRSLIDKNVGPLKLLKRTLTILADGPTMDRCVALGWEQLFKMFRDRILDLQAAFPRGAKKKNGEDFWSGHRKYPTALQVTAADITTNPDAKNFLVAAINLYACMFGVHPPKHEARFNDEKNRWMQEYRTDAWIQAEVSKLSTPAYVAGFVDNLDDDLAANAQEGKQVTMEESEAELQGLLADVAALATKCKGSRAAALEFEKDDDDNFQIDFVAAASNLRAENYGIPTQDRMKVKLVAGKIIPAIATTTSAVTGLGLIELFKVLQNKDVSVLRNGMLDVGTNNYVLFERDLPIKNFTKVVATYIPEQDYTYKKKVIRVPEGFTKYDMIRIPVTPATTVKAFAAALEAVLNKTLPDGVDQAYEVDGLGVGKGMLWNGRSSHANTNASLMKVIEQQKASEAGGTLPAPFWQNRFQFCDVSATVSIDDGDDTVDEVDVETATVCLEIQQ
The assay is described as follows: Leishmania donovani Ubiquitin Activating Enzyme (LdE1). It is filed as functional. The following applies: 30 µM.

For assay [3], the target named is AMP-activated protein kinase, AMPK (Homo sapiens) (UniProt P54646+O43741+P54619+Q9UGJ0+Q9Y478+Q13131+Q9UGI9). The experiment in a line: AMP-dependent Kinase enzyme assay. An in vitro enzyme assay that detects ADP turnover that is directly proportional to AMPK activity. This uses naive AMPK that is activated during the assay with MK-8722. It counts as functional. The following applies: 30 µM.

Assay [4] has as its target Sialic acid-binding Ig-like lectin 9 (Homo sapiens) (UniProt Q9Y336). The assay is described as follows: Hs-Siglec9 ALPHAscreen SOP 20170721. The following applies: 10 µM. In general terms: Alpha assays give light when donor and acceptor beads are brought close together.
Another assay relates to Trypanosoma cruzi. The experiment in a line: Trypanosoma cruzi phosphomannomutase and mannose-1-phosphate guanylyltransferase assay. The following applies: 10 µM. It is filed as functional.
Assay [5] deals with T2, Arginase-2, mitochondrial (Homo sapiens) (UniProt P78540).
T2 sequence (whole entry): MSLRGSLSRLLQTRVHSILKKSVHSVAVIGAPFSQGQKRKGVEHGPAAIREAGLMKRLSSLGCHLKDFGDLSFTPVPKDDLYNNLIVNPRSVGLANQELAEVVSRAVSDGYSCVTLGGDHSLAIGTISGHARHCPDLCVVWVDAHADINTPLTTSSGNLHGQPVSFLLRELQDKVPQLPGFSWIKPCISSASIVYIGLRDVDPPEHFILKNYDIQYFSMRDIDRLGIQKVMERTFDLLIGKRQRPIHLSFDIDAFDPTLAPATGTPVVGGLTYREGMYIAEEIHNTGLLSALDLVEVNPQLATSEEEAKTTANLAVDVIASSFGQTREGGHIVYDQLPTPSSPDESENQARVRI
The experiment in a line: in vitro enzyme assay to detect the production of urea directly proportional to the activity of Arginase II. Also: in the data most compounds retested in dose-response had high values. The following applies: 33.3 µM. It is filed as functional.

For assay [6], the target named is T3, Proteasome subunit beta (Trypanosoma cruzi) (UniProt O96673).
T3 sequence (whole entry): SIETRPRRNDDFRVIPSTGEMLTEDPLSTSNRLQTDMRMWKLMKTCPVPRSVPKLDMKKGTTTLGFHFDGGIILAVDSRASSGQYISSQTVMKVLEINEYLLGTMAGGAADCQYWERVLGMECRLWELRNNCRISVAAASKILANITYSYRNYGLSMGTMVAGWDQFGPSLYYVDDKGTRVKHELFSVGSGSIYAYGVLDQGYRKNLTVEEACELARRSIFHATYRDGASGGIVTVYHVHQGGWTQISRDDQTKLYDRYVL
The assay is described as follows: Trypanosoma cruzi proteasome chymotrypsin-like activity (TcProtChymo) assay. Also: in the data most compounds retested in dose-response had high values. The following applies: 9.37 µM. It is filed as functional.

The species entered for a further assay is Homo sapiens. The assay is described as follows: To identify inhibition of the IFN signalling (Jak-Stat) pathway via expression of an eGFP reporter gene under the control of an IFN-stimulated response element (ISRE) containing MxA promoter. It is filed as functional. The following applies: 30 µM. In general terms: A reporter such as luciferase makes a cellular process visible.

Assay [7] has as its target T4, Tyrosyl-tRNA synthetase, putative (Trypanosoma cruzi (strain CL Brener)) (UniProt Q4DSP6).
T4 sequence (whole entry): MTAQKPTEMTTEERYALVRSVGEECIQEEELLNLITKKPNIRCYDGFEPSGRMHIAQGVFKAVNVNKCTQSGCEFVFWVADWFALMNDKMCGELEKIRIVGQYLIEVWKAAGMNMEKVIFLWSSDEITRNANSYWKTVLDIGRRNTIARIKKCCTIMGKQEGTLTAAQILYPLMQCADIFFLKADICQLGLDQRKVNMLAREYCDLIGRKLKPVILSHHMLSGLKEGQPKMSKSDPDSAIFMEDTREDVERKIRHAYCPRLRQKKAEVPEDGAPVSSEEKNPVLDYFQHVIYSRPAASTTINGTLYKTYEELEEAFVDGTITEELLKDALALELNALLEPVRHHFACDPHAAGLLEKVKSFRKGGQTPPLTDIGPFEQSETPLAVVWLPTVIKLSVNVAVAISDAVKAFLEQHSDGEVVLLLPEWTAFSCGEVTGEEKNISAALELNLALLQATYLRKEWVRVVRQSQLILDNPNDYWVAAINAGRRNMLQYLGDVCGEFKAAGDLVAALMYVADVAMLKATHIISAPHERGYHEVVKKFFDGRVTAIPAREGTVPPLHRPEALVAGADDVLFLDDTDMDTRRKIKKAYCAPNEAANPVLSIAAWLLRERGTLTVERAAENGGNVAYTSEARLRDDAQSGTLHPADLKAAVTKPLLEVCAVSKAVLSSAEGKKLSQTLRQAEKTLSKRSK
The assay is described as follows: Trypanosoma cruzi tyrosyl tRNA synthetase (TcYRS) _High Tyrosine SOP. Also: in the data most compounds retested in dose-response had high values. It is filed as functional. As to conditions: 30 µM.

In assay [8] the target is T4, Tyrosyl-tRNA synthetase, putative (Trypanosoma cruzi (strain CL Brener)). The assay is described as follows: Trypanosoma cruzi tyrosyl tRNA synthetase (TcYRS) SOP. It counts as functional. The following applies: 30 µM.
Assay [9] has as its target Chromo domain-containing protein 1 (Saccharomyces cerevisiae (strain ATCC 204508 / S288c) (Baker's yeast)) (UniProt P32657). The experiment in a line: ScCHD-1 Enzyme Inhibition Assay. Also: in the data most compounds retested in dose-response had high values. It is filed as functional. As to conditions: 30 µM.

For some of these results: Entries with a potency or affinity are not part of this list.

Sialic acid-binding Ig-like lectin 9 (Homo sapiens), sequence (Q9Y336 whole entry): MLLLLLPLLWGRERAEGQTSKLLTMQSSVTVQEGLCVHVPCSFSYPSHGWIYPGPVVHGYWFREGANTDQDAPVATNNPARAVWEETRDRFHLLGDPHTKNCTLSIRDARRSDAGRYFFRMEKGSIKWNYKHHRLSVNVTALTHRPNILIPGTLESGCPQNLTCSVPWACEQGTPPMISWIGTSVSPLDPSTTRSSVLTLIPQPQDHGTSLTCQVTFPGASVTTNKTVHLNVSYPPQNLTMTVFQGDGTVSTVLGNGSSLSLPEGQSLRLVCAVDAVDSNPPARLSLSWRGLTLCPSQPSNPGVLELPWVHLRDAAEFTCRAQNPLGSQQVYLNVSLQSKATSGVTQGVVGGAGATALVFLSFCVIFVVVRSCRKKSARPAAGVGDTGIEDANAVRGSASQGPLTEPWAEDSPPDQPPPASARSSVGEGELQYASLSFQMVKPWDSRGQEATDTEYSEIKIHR
Protein translocase subunit SecA (Escherichia coli (strain K12)), sequence (P10408 whole entry): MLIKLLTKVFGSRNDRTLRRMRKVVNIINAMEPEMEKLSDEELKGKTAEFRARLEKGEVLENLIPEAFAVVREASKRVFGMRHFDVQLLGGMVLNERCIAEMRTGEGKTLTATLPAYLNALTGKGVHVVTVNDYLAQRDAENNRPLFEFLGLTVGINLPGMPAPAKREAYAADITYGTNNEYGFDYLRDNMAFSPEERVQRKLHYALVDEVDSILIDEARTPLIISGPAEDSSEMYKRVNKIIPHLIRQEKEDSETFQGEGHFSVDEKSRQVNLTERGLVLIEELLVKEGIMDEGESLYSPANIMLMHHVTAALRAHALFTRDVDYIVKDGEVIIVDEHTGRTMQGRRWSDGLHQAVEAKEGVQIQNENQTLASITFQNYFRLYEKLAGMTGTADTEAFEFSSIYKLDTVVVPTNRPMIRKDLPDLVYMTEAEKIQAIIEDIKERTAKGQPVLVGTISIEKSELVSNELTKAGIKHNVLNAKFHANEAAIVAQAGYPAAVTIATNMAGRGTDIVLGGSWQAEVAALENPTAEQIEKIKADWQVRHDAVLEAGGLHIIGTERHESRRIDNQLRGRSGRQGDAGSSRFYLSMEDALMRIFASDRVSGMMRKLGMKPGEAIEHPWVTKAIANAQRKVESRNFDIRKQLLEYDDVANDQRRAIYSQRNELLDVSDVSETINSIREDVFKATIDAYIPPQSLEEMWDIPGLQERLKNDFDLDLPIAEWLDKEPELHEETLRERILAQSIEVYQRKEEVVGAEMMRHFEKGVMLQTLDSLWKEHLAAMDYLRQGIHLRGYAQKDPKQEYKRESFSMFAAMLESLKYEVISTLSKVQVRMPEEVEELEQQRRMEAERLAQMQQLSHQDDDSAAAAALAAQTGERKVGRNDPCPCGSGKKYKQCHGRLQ
Chromo domain-containing protein 1 (Saccharomyces cerevisiae (strain ATCC 204508 / S288c) (Baker's yeast)), sequence (P32657 whole entry, the tested form may be a part): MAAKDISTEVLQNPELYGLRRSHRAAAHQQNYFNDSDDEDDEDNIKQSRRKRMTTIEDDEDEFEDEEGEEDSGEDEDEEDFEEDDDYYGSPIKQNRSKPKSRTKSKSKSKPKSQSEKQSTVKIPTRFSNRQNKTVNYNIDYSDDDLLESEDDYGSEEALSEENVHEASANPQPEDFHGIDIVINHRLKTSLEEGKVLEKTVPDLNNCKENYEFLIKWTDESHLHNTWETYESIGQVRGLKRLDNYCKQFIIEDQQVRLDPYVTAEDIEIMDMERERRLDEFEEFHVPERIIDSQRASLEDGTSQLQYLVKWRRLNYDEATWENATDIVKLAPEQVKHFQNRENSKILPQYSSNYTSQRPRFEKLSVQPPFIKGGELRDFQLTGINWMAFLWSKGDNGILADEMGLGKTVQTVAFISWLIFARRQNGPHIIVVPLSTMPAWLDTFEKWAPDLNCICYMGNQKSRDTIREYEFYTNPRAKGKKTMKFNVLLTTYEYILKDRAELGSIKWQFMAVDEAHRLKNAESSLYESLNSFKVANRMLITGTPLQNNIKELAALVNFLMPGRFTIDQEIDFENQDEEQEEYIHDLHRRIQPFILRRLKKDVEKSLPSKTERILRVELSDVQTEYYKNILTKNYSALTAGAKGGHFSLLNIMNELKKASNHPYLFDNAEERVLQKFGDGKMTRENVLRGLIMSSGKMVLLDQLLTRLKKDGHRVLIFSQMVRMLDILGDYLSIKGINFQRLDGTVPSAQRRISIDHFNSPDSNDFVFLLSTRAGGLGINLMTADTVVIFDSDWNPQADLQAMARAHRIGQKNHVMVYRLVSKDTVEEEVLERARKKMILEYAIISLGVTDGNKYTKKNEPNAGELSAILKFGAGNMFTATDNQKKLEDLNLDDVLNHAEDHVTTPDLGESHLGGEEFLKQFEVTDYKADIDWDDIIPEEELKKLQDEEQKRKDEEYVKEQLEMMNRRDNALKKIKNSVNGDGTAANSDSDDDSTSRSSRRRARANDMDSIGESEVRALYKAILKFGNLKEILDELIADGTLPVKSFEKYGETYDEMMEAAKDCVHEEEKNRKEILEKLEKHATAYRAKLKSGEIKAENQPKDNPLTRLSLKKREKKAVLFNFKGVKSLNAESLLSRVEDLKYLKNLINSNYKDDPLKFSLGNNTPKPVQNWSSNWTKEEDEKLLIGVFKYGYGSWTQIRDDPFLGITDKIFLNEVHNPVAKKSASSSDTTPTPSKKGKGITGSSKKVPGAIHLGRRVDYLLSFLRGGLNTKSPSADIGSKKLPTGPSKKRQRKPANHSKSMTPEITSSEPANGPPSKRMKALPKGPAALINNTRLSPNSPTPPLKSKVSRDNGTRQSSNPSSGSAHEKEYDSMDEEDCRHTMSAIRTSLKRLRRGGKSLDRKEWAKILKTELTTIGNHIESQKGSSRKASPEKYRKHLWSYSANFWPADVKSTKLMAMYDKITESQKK

Regarding `C[S+]([O-])c1nncn1CC(=O)c1ccc2c(c1)CCO2` (stereo unspecified), the Percent Effect in assay [1] is -5.7%; in [2], 8.11%; in assay [3], -3.44%; in assay [4], 36.4%; in the assay on Trypanosoma cruzi, 3.23%; in [5], 26.6%. The Percent Effect in [6] was 12.4%; in the assay listed under Homo sapiens, -10.5%; in assay [7], 3.23%; in [8], 16.1%; in assay [9] it was -9.11%.

In the case of `Cc1[nH]ccc1C(=O)Nc1cccc(CN2CCC(CO)CC2)c1`, the Percent Effect was -3.65% in [1]; 23.7% in assay [2]; -7.05% in [3]; -13.3% in [4]; 0.876% with Trypanosoma cruzi; -17.8% in assay [5]. Also, the Percent Effect in [6] is 8.34%; in the assay filed under Homo sapiens it was 30.6%; in assay [7], 3.19%; in assay [8], 13%; in assay [9], -9.32%.

For the molecule `CSc1cc2c(cc1NC(=O)NCC(C)(C)C(N)=O)OCCO2`, the Percent Effect in [1] is -3.46%; in [2] it was 0%; in assay [3], 0.42%; in assay [4], -2.41%; in the assay on Trypanosoma cruzi it was -3.91%; in assay [5], -28.8%. Also, the Percent Effect in assay [6] is 12.8%; in the assay listed under Homo sapiens, -6.09%; in [7], -27.7%; in assay [8] it was 6.1%; in assay [9], 0.589%.

For the molecule `COCC1CCN(c2cc(C3CN(C)CCO3)nc(C)n2)CC1` (stereo unspecified), the Percent Effect is -3.57% in assay [1]; -5.33% in assay [2]; 6.9% in assay [3]; -0.404% in [4]; -1.77% with Trypanosoma cruzi; 0.233% in [5]. The Percent Effect in [6] was 2.38%; in the assay listed under Homo sapiens, 6.27%; in assay [7], -1.06%; in [8] it was -3.85%; in assay [9], 9.94%.

Take `O=C1CC(N(C(=O)c2ccc3c(c2)CCC3)C2CC2)C(=O)N1` (stereo unspecified): the Percent Effect is -3.91% in [1]; 7.59% in assay [2]; -5.04% in assay [3]; -3.45% in [4]; -8.21% in the assay on Trypanosoma cruzi; 4.18% in assay [5]. For the same molecule, the Percent Effect is 5.98% in assay [6]; 25.8% in the assay listed under Homo sapiens; -0.493% in [7]; 1.27% in assay [8]; -6.63% in assay [9].

As for `CCN(CCNC(=O)c1ccccc1OCCOC)C1CC1`, the Percent Effect in assay [1] was -1.14%; in assay [2] it was 21.5%; in [3] it was -0.982%; in assay [4] it was -8.11%; in the assay on Trypanosoma cruzi, 0.513%; in assay [5], -4.52%. Moreover, the Percent Effect in assay [6] was 17%; in the assay filed under Homo sapiens it was 14.4%; in assay [7], 3.12%; in assay [8], 17.7%; in assay [9], -34.3%.

Take `CCOC(=O)NC(CNC(=O)c1ncccn1)CC(C)C` (stereo unspecified): the Percent Effect in [1] is -3.7%; in assay [2] it was 8.11%; in [3], -1.89%; in assay [4] it was 31.5%; in the assay on Trypanosoma cruzi, 5.96%; in [5], 13.7%. Further, the Percent Effect in [6] was 11.8%; in the assay listed under Homo sapiens, -4.96%; in [7] it was 4.3%; in assay [8], 13.6%; in assay [9] it was -6.28%.

Consider `CCOC(=O)C1CCN(C(=O)Cn2ccc3cc(Br)ccc32)CC1`, for which the Percent Effect in [1] was -3.71%; in [2], 14.7%; in assay [3], -7.58%; in [4], -2.58%; in the assay on Trypanosoma cruzi it was 6.29%; in assay [5], -0.88%. The Percent Effect in assay [6] is 9.43%; in the assay listed under Homo sapiens, 4.34%; in [7], 1.06%; in [8], 10.3%; in [9], -13.5%.

As for `O=C([C@@H]1CCO[C@@H]2CCN(Cc3cccnc3)C[C@H]21)N1CCCCO1`, the Percent Effect in [1] was -2.75%; in assay [2], 14.7%; in assay [3], 2.91%; in [4], 5.02%; in the assay with Trypanosoma cruzi, -1.57%; in assay [5], -6.51%. For the same molecule, the Percent Effect was 11.5% in assay [6]; 17.3% in the assay listed under Homo sapiens; 4.23% in [7]; 7.69% in assay [8]; -7.97% in assay [9].

As for `CN(Cc1ccco1)C(=O)CN1CCCC(Cn2cncn2)C1` (stereo unspecified), the Percent Effect in assay [1] was -2.53%; in assay [2], 5.26%; in assay [3] it was -6.77%; in assay [4] it was 10.4%; with Trypanosoma cruzi it was 3.64%; in assay [5], 2.16%. The Percent Effect in assay [6] was 15%; in the assay filed under Homo sapiens, -16.1%; in assay [7], 5.42%; in [8] it was 11.1%; in assay [9], -6.09%.

For `CC(Cn1cccn1)NC(=O)Nc1ccc(F)cc1` (stereo unspecified), the Percent Effect in assay [1] was 0.465%; in assay [2] it was 6.94%; in [3] it was -0.867%; in assay [4], -4.43%; in the assay on Trypanosoma cruzi it was -5.15%; in assay [5] it was 1.77%. For the same molecule, the Percent Effect in assay [6] was 22.1%; in the assay filed under Homo sapiens, 9.63%; in [7], 1.05%; in assay [8] it was 0%; in [9], -1.51%.
